These results are taken from PubChem BioAssay.

Structures are written as SMILES. Several values for one entry are separate records, joined by “and”; a condition that tells them apart may be missing. Identical values can stand only once. Unmarked numbers belong to inactive results. How the calls were made is not given here.

Chain of Pantothenate synthetase (Mycobacterium tuberculosis (strain ATCC 25618 / H37Rv)) (P9WIL5 whole entry, looked up): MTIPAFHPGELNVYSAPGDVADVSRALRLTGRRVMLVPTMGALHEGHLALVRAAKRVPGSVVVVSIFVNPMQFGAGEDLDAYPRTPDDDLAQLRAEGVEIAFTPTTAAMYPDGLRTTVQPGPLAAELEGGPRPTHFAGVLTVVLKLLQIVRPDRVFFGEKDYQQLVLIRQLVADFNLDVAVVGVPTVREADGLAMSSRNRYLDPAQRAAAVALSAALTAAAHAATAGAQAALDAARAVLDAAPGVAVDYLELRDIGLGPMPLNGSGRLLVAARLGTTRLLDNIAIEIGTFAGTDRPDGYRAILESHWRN

This assay addresses Pantothenate synthetase (Mycobacterium tuberculosis (strain ATCC 25618 / H37Rv)) (UniProt P9WIL5). Kind of assay: Recombinant Mtb pantothenate synthetase (PanC) inhibitors, coupled enzyme, confirmatory (AID 375).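 Further: 0% = full reaction with vehicle and 100% = no enzyme background.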 Particulars: coupled enzyme assay; at 10 µM, stronger effect = higher value.
With `CCc1cc2c(CN3CCN(CCO)CC3)cc(=O)oc2cc1O`, the inhibition (in general, how much of the control response was suppressed) was 0%.

As to `COc1ccc(C2C(C#N)=C(C)NC3=C2C(=O)CC(C)(C)C3)c(OC)c1` (stereo not given), the inhibition is 0%.

For the molecule `CC(C)(C)C1CCc2c(sc3c2C(=O)NC(c2ccco2)N3)C1` (stereo not given), the inhibition is 2%.

Regarding `Cc1ccc2c(c1)CCCN2C(=O)C1CCCO1` (stereo not given), the inhibition was 5%.

As for `Cn1c(-c2ccc(F)cc2)cnc1SCC(=O)Nc1ccccc1N1CCOCC1`, the inhibition was 0%.

Consider `COCCCN1C(=O)C(=O)/C(=C(/O)c2ccc(OC)cc2)C1c1ccc(O)c(OC)c1` (stereo not given), for which the inhibition is 0%.

In the case of `NC(=O)c1cc(-c2ccccc2)nc(N2CCOCC2)n1`, the inhibition was 0%.

Take `CCOc1ccccc1C(=O)N1CCN(c2cccc(Cl)c2)CC1`: the inhibition was 0%.

With `COCC(=O)Nc1cc(OC)ccc1OC`, the inhibition is 3%.

For the molecule `CN(C)C(=O)Oc1cccc([N+](C)(C)C)c1`, the inhibition was 9% and 0%.

In the case of `COc1cc(SC)ccc1C(=O)Nc1ccon1`, the inhibition was 0%.

As to `COCCn1c(CN2CCN(c3cccc(Cl)c3)CC2)nc2c1c(=O)n(C)c(=O)n2C`, the inhibition is 0%.

In the case of `CSc1nc2c(c(=O)n1C)SC(C)C2` (stereo not given), the inhibition is 0%.

As to `CC(C)OC(=O)c1ccc(NC(=O)C2C3CC4OC(=O)C2C4C3)cc1` (stereo not given), the inhibition was 7%.

On to `CC(C)NCC(O)COc1cccc2[nH]ccc12` (stereo not given), for which the inhibition was 0%.

On to `O=C(O)CSc1ncn[nH]1`, for which the inhibition was 0%.

Regarding `O=C1CCCN1Cc1ncnn1-c1ccccc1`, the inhibition is 4%.

`Cc1nc2sc(C(c3cccs3)N3CCC(C(N)=O)CC3)c(O)n2n1` (stereo not given): the inhibition was 2%.

In the case of `Cc1nc2cc(-n3ccc(=O)cc3)ccc2n1-c1ccccc1`, the inhibition was 2%.

Consider `CCOc1ccccc1C(=O)NCc1ccc2c(c1)OCO2`, for which the inhibition was 4%.

With `CCn1cc(C(=O)NCc2ccco2)c(=O)c2cc(F)c(N3CCN(C(=O)c4ccco4)CC3)cc21`, the inhibition was 0%.

For the molecule `O=C(CCCn1c(=O)c2sccc2n(Cc2ccc(F)cc2)c1=O)NCc1ccco1`, the inhibition is 1%.

On to `CC12CN3CC(C)(CN(C1)C3c1cc(Br)ccc1O)C2=O` (stereo not given), for which the inhibition was 0%.

Turning to `CCCC(=O)Nc1cc(C)c2c(=O)oc3ccccc3c2n1`, the inhibition was 2%.

As to `Cc1c(N(C)C)nc2ccccc2c1N`, the inhibition is 0%.

Take `CCC(C)(C)n1nnnc1C(c1ccncc1)N1CCN(c2cccc(OC)c2)CC1` (stereo not given): the inhibition is 0%.

Regarding `CC(=O)Oc1ccc(C(c2ccc(OC(C)=O)cc2)c2ccccn2)cc1`, the inhibition was 0%.

For `CC(C)(C)NC(=O)C(Cc1ccccc1)NS(=O)(=O)c1cccc2nsnc12` (stereo not given), the inhibition is 0%.

For `CC1CCCCC1NC(=O)Cn1nnc(-c2ccc(Cl)cc2)n1` (stereo not given), the inhibition was 1%.

Regarding `CCOC(=O)c1ccccc1NC(=O)COC(=O)C1=COCCO1`, the inhibition was 0%.

Consider `Cc1nn(Cc2ccccc2Cl)c(C)c1NC(=O)C1C2CCC(O2)C1C(=O)O` (stereo not given), for which the inhibition was 1%.

In the case of `OCCNCCCCOc1ccccc1F`, the inhibition is 0%.

Regarding `CNC(=O)c1ccc2nc(NC(C)=O)sc2c1`, the inhibition was 0%.

In the case of `CCN(c1cccc(C)c1)S(=O)(=O)c1ccc2[nH]c(=O)c(=O)[nH]c2c1`, the inhibition was 7%.

As to `CCCSc1nnc2nc3c(nn12)c1ccccc1n3C`, the inhibition was 0%.

As for `CN1CCN(CCCNC(=O)Cn2ncc3c4ccccc4n(C)c3c2=O)CC1`, the inhibition was 0%.

For the molecule `Cc1ccccc1C(=O)NC1CCN(CC(=O)Nc2nccs2)CC1`, the inhibition is 0%.

As to `CN(C)C=Nc1nonc1N`, the inhibition is 10%.

In the case of `CC(C)NC(=O)c1ccccc1NC(=O)c1ccccc1N(C)S(C)(=O)=O`, the inhibition was 4%.

As to `COc1ccc(-c2noc(CSc3nc4ccccc4c(=O)n3-c3ccccc3)n2)cc1OC`, the inhibition is 1%.
